Compounds with a hit are over-represented: about 2.9% of the library has one in this group of screens.
PLCb3 inh = human PLC-beta3 inhibitors, primary screen, biochemical, fluorescence; inhibition, % at 12.2 µM; 1-phosphatidylinositol 4,5-bisphosphate phosphodiesterase beta-3 (Homo sapiens), Q01970; Purified PLC-beta3, fluorogenic substrate; 0.18% of 370,000 active; in the data active = inhibition above about 11%;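 note: 0% = median of compound wells on plate and 100% = full blocker control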
ADAM10 inh = human ADAM10 inhibitors, primary screen, biochemical, QFRET, HTS | Disintegrin and metalloproteinase domain-containing protein 10 (Homo sapiens), O14672 | recombinant ADAM10, EDANS/DABCYL FRET peptide cleavage, 3 h | inhibition, % at 7 µM | 0.62% of 370,000 active | AID 720582, 2013;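 active = inhibition above a per-campaign cutoff equal to the mean of compounds falling between control-based bounds plus 3 SD, cut at about 20% in these data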;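 note: 0% = DMSO wells while the 100% control is not disclosed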
PLC-gamma1 inh = PLC-gamma1 enzyme inhibitors, primary screen, biochemical, fluorescence, purified enzyme; 1-phosphatidylinositol 4,5-bisphosphate phosphodiesterase gamma-1 (Homo sapiens), P19174; fluorogenic substrate; inhibition, % at 12.2 µM; 0.84% of 370,000 active; in the data active = inhibition above about 9.5%
KLK7 zymogen act = proKLK7 zymogen activators, primary screen, biochemical, fluorescence intensity; 0.9% of 370,000 active; AID 652039, 2013; Kallikrein-7 (Homo sapiens), P49862; activation, % at 7 µM; purified proKLK7, EDANS-DABCYL substrate fluorescence; 100% is mature enzyme control, 0% vehicle;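 active = activation above the mean of all tested compounds plus 3 SD, computed per campaign excluding outliers beyond control limits, cut at about 13% in these data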
ADAM17 inh = ADAM17 inhibitors, primary screen, biochemical, QFRET; AID 720648, 2013; recombinant ADAM17, EDANS/DABCYL FRET peptide cleavage; 0.83% of 370,000 active; Disintegrin and metalloproteinase domain-containing protein 17 (Homo sapiens), P78536; inhibition, % at 6.95 µM;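 active = inhibition above the mean of compounds lying between control limits plus 3 SD, set per campaign, cut at about 8.5% in these data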;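 note: 0% = DMSO-only wells as the low control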
Numbers without * were called inactive; i = inactive; ! = not active in a repeat.

SMILES	PLCb3 inh	ADAM10 inh	PLC-gamma1 inh	KLK7 zymogen act	ADAM17 inh
O=C(Oc1ccc2c3c(c(=O)oc2c1)CCCC3)c1cccs1	-315.9	i	-288.5	-23.8	-263.4
Cc1c(C(=O)OCC2CCCO2)[nH]c2c1C(=O)CC(c1ccc(N(C)C)cc1)C2 (stereo not drawn)	-1.7	20.7*	0.4	0.3	4.2
CN(C)CC(=O)N[C@H]1C[C@@H]2O[C@@H](CO)CC[C@@H]2O[C@@H]1CCc1ccc(C2=CCCCC2)cc1	2.6	1.3	-1.9	0.9	-1.0
COCc1cn(-c2ccc3c(c2)[C@@]2(CC(=O)N(C)C2c2ccccc2)C(=O)N3CC(C)C)nn1 (stereo partly drawn)	1.7	2.9	0.5	0.3	0.7
Cc1ccccc1OCC(O)CNC1CCC(NCC(O)COc2ccccc2C)CC1 (stereo not drawn)	7.0	2.3	15.5*	-0.2	0.8
O=C1C(Cl)=C(Nc2ccccc2O)C(=O)N1CCc1ccccc1	-2.4	32.8*	-3.9	0.0	15.8*
COc1ccc(/C=C2/C(=O)N(c3ccccc3)N=C2C)cc1OC	9.6	14.3	18.5*	0.4	2.4
O=C(CN1C(=O)/C(=C\c2ccco2)SC1=S)Nc1ccc(O)cc1C(=O)O	-26.0	-0.6	32.9*	0.8	-5.1
O=S(=O)(Nc1ccc(-c2nc3cccnc3s2)cc1)c1ccc(Cl)s1	-394.6	i	-322.6	0.5	i
COc1cc2c(cc1OC)C(c1c(Cl)cccc1Cl)=NCC2	-126.9	-15.0	-92.0	3.6	1.1
Cc1ccc(C(=O)NCC(=O)OCC(=O)NC(C)C2CC3CCC2C3)cc1 (stereo not drawn)	-4.0	-7.6	-0.1	0.3	-1.5
O=C(CSc1n[nH]c(=O)n1Cc1ccccc1)Nc1ccc(N2CCOCC2)cc1	-0.6	-0.9	6.6	-0.3	4.8
CC(C)(C)OC(=O)N(CCc1ccccc1)Cc1cccc(OCc2cccc(NC(=O)c3ccccc3)c2)c1	5.8	7.5	9.9*	0.0	7.8
COc1ccc(-n2c(SCc3nc4ccccc4[nH]3)nc3ccccc3c2=O)cc1	-12.0	-6.4	-6.3	-0.6	0.4
COc1ccc(N2CCN(C(=O)COC(=O)CCOc3ccccc3C)CC2)cc1	-3.1	-4.8	-3.5	-0.1	-4.1
CCN(CC)CC(=O)Nc1ccc(Oc2ccc(NC(=O)CN(CC)CC)cc2)cc1	3.1	3.7	4.5	0.2	-1.9
C[C@H](O)[C@@H]1CN2CCc3c([nH]c4c(-c5ccc6c(c5)OCO6)cccc34)[C@@H]2C[C@@H]1N(C)C(=O)c1ccccc1F	-13.1	-4.0	-10.4	0.9	-0.7
COC(=O)c1cc(S(=O)(=O)NC2CCC(C)CC2)cn1C (stereo not drawn)	-4.8	-0.7	-0.3	0.2	-3.3
Cn1c(=O)c2cc(NC(=S)NC3CCCCC3)ccc2n1Cc1ccc(F)cc1	-255.2	i	-197.9	9.1	-147.2
Cc1cc(C)c(S(=O)(=O)/N=C2/C=C(Sc3ncn[nH]3)C(=O)c3ccccc32)cc1C	-3.9	1.4	11.8*	-3.8	1.8
NC(=O)[C@@H]1CC2(CC(c3cccc(NC(=O)CC(c4ccccc4)c4ccccc4)c3)=NO2)CN1C(=O)[C@@H]1CCC(=O)N1 (stereo partly drawn)	4.1	2.8	5.8	0.5	5.0
C/C(=N\N=C1\NC(=O)CC(C(=O)O)S1)c1cccs1 (stereo not drawn)	2.1	1.3	3.7	0.1	-1.6
O=C(Cc1cccs1)Nc1cccc(C(=O)Nc2ccco2)c1	12.9*	9.0	7.2	0.2	5.1
CCC(=O)NC(c1cccs1)c1cc([N+](=O)[O-])c2cccnc2c1OC (stereo not drawn)	-3.3	0.5	17.9*	0.2	1.3
CNc1ccc2ncc(-c3ccc(OC)c(OC)c3)n2n1	i	i	i	45*	-218
SMILES	PLCb3 inh	ADAM10 inh	PLC-gamma1 inh	KLK7 zymogen act	ADAM17 inh
CCOc1ccc2c(c1)c(N=Nc1cccc(C(=O)O)c1)c(O)n2C	-0.6	-4.2	0.2	0.1	-1.3
Cc1cccc(C(=O)N2CCC(=O)N(C(COCc3ccccc3)Cc3ccccc3)CC2)c1 (stereo not drawn)	1.4	3.6	15.0*	-0.2	2.6
O=C(CCCc1nc(-c2ccccc2)no1)NC1CCCCC1	-10.1	-3.6	0.2	0.2	2.9
Cc1ccc2c(c1)[C@H]1[C@H](CO2)[C@H](c2ccccc2)[C@]2(C)C(=O)Nc3ccc(Cl)cc3C(=O)N12	-6.8	28.6*	2.9	-2.4	11.3*
O=C(NCc1ccccc1)C1(C(=O)C2CC2)CC(c2ccccn2)=NO1 (stereo not drawn)	1.6	-3.3	6.6	-0.5	2.1
Cc1ccc(NCc2nnc(SCC(=O)c3ccccc3)n2Cc2ccco2)c(C)c1	-9.4	28.7*	-3.4	0.3	0.3
O=C(Nc1ccc(F)c(F)c1)c1cc(S(=O)(=O)N2CCN(c3ccccn3)CC2)ccc1F	7.7	10.2	9.3	0.0	9.6*
COC(=O)C1CN(Cc2cn(Cc3ccc(C)cc3)nn2)CCS(=O)(=O)N1Cc1ccc(Cl)cc1 (stereo not drawn)	-0.8	-0.9	3.6	-1.0	0.6
COC(=O)c1nc2n(n1)C(c1cccc(Cl)c1)C1=C(CC(C)(C)CC1=O)N2 (stereo not drawn)	1.7	-6.8	-2.5	18.9*	1.3
NC(=O)[C@H]1CC2(CC(c3cccc(NC(=O)CC(c4ccccc4)c4ccccc4)c3)=NO2)CN1C(=O)C(c1ccccc1)c1ccccc1 (stereo partly drawn)	4.7	19.3	12.9*	-0.1	12.8*
Cc1oc2c(CN(C)C)c(O)ccc2c(=O)c1-c1cscn1	i	i	-451	20*	-252
Cc1cc(C)cc(NS(=O)(=O)c2ccc3[nH]cc(C(=O)N4CCc5ccccc54)c(=O)c3c2)c1	2.5	12.3	3.5	0.4	5.6
COc1ccc(/C=C/C(=O)c2cc(F)ccc2OC(=O)c2ccccc2)cc1OC	-60.4	11.5	-51.7	-5.0	10.7*
C=CC[C@H](CC(=O)N(CCO)Cc1ccccc1)C(=O)NC[C@@H](OC(=O)[C@@H](CC=C)Cc1ccc(F)cc1)c1ccccc1	-0.1	10.7	1.4	-0.1	3.0
Cc1ccc(CNC(=O)CN(c2cccc([N+](=O)[O-])c2)S(=O)(=O)c2ccccc2)cc1	-0.9	1.6	2.5	0.8	4.4
Cc1c(C)c2c(OCC(=O)NCC(C)C)cc3c(c2oc1=O)CCC(C)(C)O3	-121.7	-292.1	-88.5	-8.4	-100.9
